Data on 40 compounds can be found in PubChem BioAssay (NCI).

The panel holds about 83,000 compounds, 20% with a hit somewhere; the sample as a whole holds those more often.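 Interpretation: 100, growth as untreated; towards 0, rising growth inhibition; 0, no net growth; 0 to -100, cell death. Compounds scoring below 10 were considered active.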 Values without a mark were called inactive. The source made the active and inactive calls.

The assay relates to NCI-H460 lung. Description: NCI-60 one-dose screen, 48 h (100 = growth as untreated, 0 = no growth, -100 = all killed). Conditions: 10 µM unless noted. On the procedure:
Growth inhibition of the NCI-H460 human Non-Small Cell Lung tumor cell line is measured as a screen for anti-cancer activity. Cells are grown in 96 well plates and exposed to the test compound for 48 hours. Compounds are tested at a single concentration, which is 10^-5 M for most compounds. The reported endpoint is percent growth (GI% or GIPRCNT), where numbers from 0 - 100% represent growth inhibition, and numbers from -100% - 0 represent cell death. For example, a value of 40 represents 60% growth inhibition. A value of 0 means no net growth occurred over the course of the experiment. A value of -40 indicates 40% of cells at the beginning of the experiment died by the end of the experiment. A value of -100 means all cells are dead at the end of the experiment.
NCI-60 Human Tumor Cell Lines Screen was performed using the standard one-dose NCI protocol, which is described in more detail at https://dtp.cancer.gov/discovery_development/nci-60/default.htm.
Compounds with GIPRCNT values below 10 were considered active. Activity score was based on GIPRCNT using the following formula: […]
Score is 0 for GIPRCNT values of 100 or above, 50 for GIPRCNT values of 0, and 100 for GIPRCNT values of -100.
Regarding `CN1C(=O)CNC(=O)[C@H](NC(=O)c2nc3ccccc3cc2O)CSSC[C@H]1C(=O)NCCCc1nc2ccccc2cc1O`, the growth is 13.4%.
The result for `Cc1cc(-c2cc(C)c(N)cc2C)c(C)cc1N` reads 113%.
As to `Cc1ccc(/C=N\NC(=O)c2[nH]c3ccc(F)cc3c2-c2ccccc2)cc1`, the growth is 3.26% (active).
The result for `O=S(=O)(Nc1ccc(-c2nc(-c3cccc(OCCN4CCOCC4)c3)c(-c3ccnc(Br)c3)[nH]2)cc1)c1ccccc1` reads 28.4%.
The same measure for `COc1ccc2c(c1)/C(=C/c1sc(=S)n(Cc3ccco3)c1O)C=N2`: 9.07% (active); for `OC(c1ccccc1)C(NC(Cc1ccccc1)c1ccccc1)c1ccccc1` (stereo not given): 91.7%.
As to `COc1cc(CNS(=O)(=O)c2ccc(C)cc2)ccc1OCc1cn(-c2ccccc2)nn1`, the growth is 97.1%.
For the compound `CC(=O)N1N=C(c2ccc(Nc3nc(Nc4ccc(F)cc4)nc(Nc4ccc(Cl)cc4)n3)cc2)CC1c1ccc(Cl)cc1` (stereo not given), the growth is 107%.
As to `COC1=C(C)C(=O)c2c(c(CCCl)c3n2CCC3O)C1=O` (stereo not given), the growth was 4.7% (active).
`COc1ccc(/C=C/c2c(C(=O)/C=C/c3ccc(C(F)(F)F)cc3)c(C)nc3ccccc23)cc1`: the growth is -58.9% (active).
As for `Cc1c(C(=O)NCCN2CCOCC2)cn2ncnc(Oc3ccc(NC(=O)Nc4ccc(Cl)c(C(F)(F)F)c4)cc3)c12`, the growth was 3.24% (active).
On to `CCCCCCCCCCCCCCCCCCOc1ccccc1CC(=O)OCC[N+](CC)(CC)CC`, for which the growth is 34.6%.
As for `COc1ccc([C@H]2c3cc(OC)c(OC)cc3C=C(C=O)C2CO)cc1OC` (stereo not given in full), the growth is 69.8%.
For `Cc1c(C(=O)/C=C/Nc2c(Cl)cc(S(N)(=O)=O)cc2Cl)sc2nc3ccccc3n12`, the growth was 104%.
In the case of `O=c1n(Cc2ccc3ccccc3c2)ccn1Cc1ccc2ccccc2c1`, the growth was 85.7%.
As to `O=C(/C=C/c1ccc([N+](=O)[O-])o1)NNC(=O)c1cc2ccccc2cc1O`, the growth was 9.04% (active).
As for `Cc1ccc(S(=O)(=O)N/N=C/C2(c3ccccc3)CC2)cc1`, the growth is 95.1%.
Take `Cc1ccc(-c2nc(N3CCN(CC(=O)Nc4ccc(Cl)cc4)CC3)c3ccccc3n2)cc1`: the growth is 98.4%.
With `CSc1ccc2c(c1)c(CCN)c(C)n2Cc1ccc(Cl)c(Cl)c1`, the growth was -70.6% (active).
Turning to `Cc1ccc2c(n1)C(=O)C(Cl)=C(Nc1ccccc1C(C)C)C2=O`, the growth is 82.4%.
Take `Fc1cc(-c2nnc3sc(-c4ccc(Cl)cc4Cl)nn23)c(Cl)cc1Cl`: the growth is 57.6%.
For the compound `CN1C(=O)N(C)C2Nn3c(s/c(=C\c4ccccc4)c3=O)=NC21` (stereo not given), the growth was 108%.
For the compound `O=C(Nc1ccc(F)cc1F)c1cc(F)ccc1O`, the growth is 7.51% (active).
With `Cc1[nH]c(C(=O)Nc2ccc(C(=O)N3CCNCC3)cc2OC(C)C)c(Cl)c1Cl`, the growth is 2.04% (active).
Turning to `Clc1ccc(C(/C=C/c2sc(Cl)nc2Cl)=N/Nc2cc(Cl)cc(Cl)c2)cc1`, the growth is 103%.
As for `COc1ccc(/C=N/Nc2cc(=O)[nH]c3ccc(Cl)cc23)cc1`, the growth is 23.9%.
With `CCCCn1c(-c2ccc(-c3nc(-c4ccc(Cl)cc4)no3)cc2)nc(-c2ccccc2)c1-c1ccccc1`, the growth is 95.6%.
As to `CCc1cccc2c3c(sc12)C(c1ccc(Cl)cc1)C(C#N)=C(N)O3` (stereo not given), the growth was 10.2%.
On to `O=C(N=c1oc2ccccc2cc1-c1cc2ccccc2[nH]1)Nc1ccc(Cl)cc1`, for which the growth was 99.6%.
Consider `Cc1nn(-c2ccccc2)c2c1N=c1s/c(=C\c3ccc(C(F)(F)F)cc3)c(=O)n1CN2`, for which the growth was 53.8%.
`COc1nc2ccccc2cc1-c1nc2c(cnn2-c2ccccc2)c(=O)[nH]1`: the growth is 24.4%.
The same measure for `COc1ccc(-c2cc3c4c(nc5ccccc5c4c2)CC(c2cc(OC)c(OC)c(OC)c2)O3)cc1` (stereo not given): 12.8%; for `CC(C)c1cc(C(C)C)c(S(=O)(=O)Oc2ccc(NC(=O)c3ccc(Cl)cc3)cc2)c(C(C)C)c1`: 13.4%; for `COc1ccccc1/C=C1\Oc2cc(OCCN3CCC(Cc4ccccc4)CC3)ccc2C1=O`: 93%.
`O=C(S)CNC(=O)c1ccccc1`: the growth is 105%.
The result for `Cc1[nH]c(C(=O)Nc2ccc(C(=O)NCCN)cc2OC(C)C)c(Cl)c1Cl` reads -55.2% (active); that for `Nc1cc2c(cc1Br)-c1cc(Cl)ccc1C2=O`, 100%; that for `CCc1ccccc1-n1c(N)c(C#N)c(-c2ccc(Cl)cc2)c(C#N)c1=O`, 111%.
As to `N/C(=N\c1nc2ccccc2s1)NC(=O)Nc1cccc2ccccc12`, the growth was 10.7%.
As to `COc1ccc(S(=O)(=O)n2c3ccccc3n3ncc(-c4nnc(C)o4)c23)cc1`, the growth was 14.2%.
